The panel holds about 83,000 compounds, 20% with a hit somewhere; the sample as a whole holds those more often.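 Negative percent growth values reflect cell death: -40 means 40% of the cells present at the start died, and -100 means all died.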 A number with no mark means an inactive call. Active and inactive are the calls of the source. How the source made its calls: active means growth percent below 10; inactive means the rest.

Common to all, as to assay: NCI-60 one-dose screen, 48 h (100 = growth as untreated, 0 = no growth, -100 = all killed)
Common to all, as to conditions: 10 µM unless noted

Assay [1] relates to HCT-15 colon.
In assay [2] the test system is HT29 colon.
For assay [3], the system named is SNB-75 CNS.
Assay [4] deals with SNB-19 CNS.
Assay [5] deals with U251 CNS.
The subject of assay [6] is PC-3 prostate.
The subject of assay [7] is SK-MEL-5 melanoma.
For assay [8], the system named is UACC-62 melanoma.
Assay [9] deals with LOX IMVI melanoma.
For assay [10], the system named is SK-MEL-28 melanoma.
Assay [11] deals with SK-MEL-2 melanoma.
Assay [12] deals with EKVX NSCLC.
Assay [13] has as its system SN12C renal.
The test system of assay [14] is UO-31 renal.
Assay [15] deals with TK-10 renal.
The subject of assay [16] is ACHN renal.
Assay [17] concerns A498 renal.
Assay [18] deals with MOLT-4 leukemia.
The subject of assay [19] is CCRF-CEM leukemia.
Assay [20] relates to CAKI-1 renal.

`O=C(Nc1ccc(N=Cc2c(O)[nH]c3ccccc23)cc1)Nc1nccs1`: the growth in assay [1] is 29%; in assay [2] it was 17.9%; in [3], 33.4%; in [4], 31%; in [5], 42%; in assay [6], 68.6%. The growth in [7] was 26.8%; in assay [8], 24.9%; in assay [9], 35.1%; in [10], 61.3%; in assay [11] it was 62.1%; in assay [12], 34.6%. Further, the growth in assay [13] is 68%; in assay [14] it was 48.4%; in assay [15], 75.7%; in assay [16] it was 40.7%; in assay [17], -7.94% (active); in assay [18], 32.2%.

With `CC1(C)[C@@H](O)CC[C@]2(C)[C@H]3CC[C@@H]4[C@H]5[C@H](C(=O)/C=C\c6ccc([N+](=O)[O-])cc6)CC[C@]5(O)CC[C@@]4(C)[C@]3(C)CC[C@@H]12`, the growth was 27.5% in assay [1]; 46.1% in assay [2]; 42.1% in assay [3]; 62.2% in assay [4]; 69.9% in [5]; 47.9% in assay [6]. For the same compound, the growth in [7] was 75.8%; in [8], 48.9%; in [9], -7.58% (active); in [10], 46%; in assay [11], 102%; in assay [12] it was 53.1%. The growth in [14] is 55.2%; in [15], 123%; in assay [16] it was 45.5%; in assay [17], 48.7%; in [19] it was 12%; in assay [18] it was 22.9%.

Consider `Cc1ccc2c(c1)Oc1nc(N)c(C#N)c(N)c1C2Sc1ccc(F)cc1` (stereo not drawn), for which the growth in assay [1] was -77.9% (active); in assay [2], -38.6% (active); in assay [3] it was -14.1% (active); in assay [4], -98.2% (active); in [5], -95.9% (active); in assay [6] it was -96.8% (active). Besides, the growth in assay [7] is -95.4% (active); in assay [8] it was -93.5% (active); in assay [9] it was -93.1% (active); in [10], -98.9% (active); in [11] it was -75.2% (active); in assay [12], -98.9% (active). The growth in [14] is -98.2% (active); in assay [15], -98.8% (active); in [16], -100% (active); in assay [20], -99.8% (active); in [17], -99.3% (active); in assay [19], -21.1% (active).

Turning to `Cc1c(Cl)cccc1S(=O)(=O)Nc1ccc2c(c1)C(=O)N(C1CCC(=O)NC1=O)C2=O` (stereo not drawn), the growth was 24% in assay [1]; 105% in assay [2]; 77.4% in assay [3]; 82.9% in [4]; 95.6% in assay [5]; 95.4% in assay [6]. The growth in assay [7] is 100%; in assay [8], 98.4%; in assay [9] it was 122%; in [10] it was 97.8%; in [11], 107%; in assay [12] it was 91.2%. Moreover, the growth in [14] was 44%; in assay [15], 75.2%; in [16], 108%; in assay [17] it was 91.1%; in [19], 25.5%; in assay [18] it was 3.6% (active).

For `COc1cc(/C=C2\C(=O)Nc3cc(Cl)ccc32)ccc1OCc1ccc(F)cc1`, the growth in [1] was 89%; in assay [2], 105%; in [3], 104%; in assay [4], 104%; in assay [5], 111%; in [6], 87%. Also, the growth in [7] was 99%; in [8], 88.8%; in assay [9] it was 93.5%; in assay [10] it was 105%; in [11], 99.8%; in assay [12], 76.5%. Also, the growth in assay [14] was 79.8%; in assay [15] it was 185%; in assay [16], 93.6%; in assay [17], 94.2%; in [18], 100%.

On to `O=C1[C@H]2Cc3c([nH]c4ccccc34)[C@@H](c3ccc(Br)cc3)N2C(=O)CN1C1CCN(CC2CCCCC2)CC1`, for which the growth in assay [1] is -91.2% (active); in [2] it was -71.1% (active); in [3], -1.64% (active); in assay [4] it was 4.34% (active); in [5], -90.8% (active); in [6] it was -52.3% (active). Besides, the growth was -99.8% (active) in [7]; 42.3% in assay [8]; -87.1% (active) in [9]; -95.5% (active) in [10]; 16.7% in [11]; -79.2% (active) in [12]. Moreover, the growth in assay [14] is 12.3%; in assay [15], -85.2% (active); in assay [16], -95.1% (active); in assay [20] it was -32.9% (active); in assay [17], -15.4% (active); in assay [19], -27.9% (active). In addition, in assay [18], the growth is -43.5% (active).

With `Cn1cc(-c2cc(N)n3nc(-c4cn(C)c5ccccc45)cc3n2)c2ccccc21`, the growth was 32% in assay [1]; 50.6% in assay [2]; 112% in assay [3]; 112% in [4]; 72.4% in [5]; 88.8% in [6]. Moreover, the growth in assay [7] was 92.7%; in assay [8] it was 92.9%; in [9], 65.1%; in assay [10], 95.1%; in [11], 119%; in assay [12], 96%. The growth is 85.9% in assay [14]; 99.3% in assay [15]; 94.8% in assay [16]; 77.8% in [17]; 24.9% in assay [19]; 49.8% in assay [18].

On to `Cc1cc(S(=O)(=O)N(C)C)cc(NCC(=O)NC(=O)NCC(C)C)c1C`, for which the growth was 110% in [1]; 114% in [2]; 45% in assay [3]; 105% in assay [4]; 108% in [5]; 101% in assay [6]. In addition, the growth in assay [7] was 96.5%; in assay [8], 91.8%; in [9], 96.4%; in [10], 102%; in assay [11], 105%; in assay [12], 63.1%. The growth was 57.1% in [14]; 68.2% in assay [15]; 94.4% in assay [16]; 51.7% in assay [17]; 96.1% in assay [18].
